Entries with a potency or affinity are not part of this list.

One experiment has as its system Staphylococcus aureus. To be noted: Concentration 32 ug.mL-1; ASSAY_TEST Inhibition of Bacterial Growth; detection method Absorption (OD600); MEDIA CAMHB; plate type 384well; NBS; CORNING #3640; time 18 hr.
A further experiment has as its system Escherichia coli. As to conditions: Concentration 32 ug.mL-1; ASSAY_TEST Inhibition of Bacterial Growth; detection method Absorption (OD600); MEDIA CAMHB; plate type 384well; NBS; CORNING #3640; time 18 hr.

One may read the Inhibition as the change of the read-out against control, counted positive when it falls. As for `Cn1c([N+](=O)[O-])cnc1C(=O)N1CCCC1`, the Inhibition came to 47.23% in the experiment on Staphylococcus aureus and 5.01% with Escherichia coli.
For `Cn1c([N+](=O)[O-])cnc1C(=O)NC1CC1` the same measures were -13.42% and -3.03%.
For `Cn1c([N+](=O)[O-])cnc1C(=O)NCc1cccc(OC(F)(F)F)c1` the same measures were 39.06% and 5.07%.
For `CN(C)C(=O)c1ncc([N+](=O)[O-])n1C` the same measures were 42.28% and 6.99%.
Take `Cn1c([N+](=O)[O-])cnc1C(=O)NCc1ccccn1.O=C(O)C(F)(F)F`: the Inhibition with Staphylococcus aureus was 45.26%; in the experiment on Escherichia coli, -0.31%.
Turning to `Cn1c([N+](=O)[O-])cnc1C(=O)N1CCOCC1`, the figures for the Inhibition in the experiment on Staphylococcus aureus and in the experiment on Escherichia coli were 46.51% and 8.52%, respectively.
For `Cn1c([N+](=O)[O-])cnc1C(=O)NCc1ccc(OC(F)(F)F)cc1` the same measures were 35.57% and 3.65%.
On to `Cc1ccc(CCNC(=O)c2ncc([N+](=O)[O-])n2C)cc1`, for which the Inhibition in the experiment with Staphylococcus aureus is 48.13%; in the experiment on Escherichia coli, 11.97%.
For `Cn1c([N+](=O)[O-])cnc1C(=O)NCc1ccc(F)cc1` the same measures were 28.26% and 3.69%.
For `CC(NC(=O)c1ncc([N+](=O)[O-])n1C)c1ccc(F)cc1` (stereo not given) the same measures were 34.68% and 2.11%.

The record behind these values is ChEMBL document CHEMBL4513134, “CO-ADD screening of University of Queensland (Australia) compounds” (2021).
